Experiment [1] is described as follows: cAMP Responsive Elements (CRE) small molecule antagonists, cell-based qHTS assay: qHTS cell viability counter screen (AID 2060913). Note: nearly all actives have a fitted effect of over 40% in size. In short, it runs like this:
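Viability of NKH477-stimulated (0.25 uM final) CRE-bla HEK293T cells is measured by CellTiter-Glo luminescence following 3 hrs compound exposure at 37 C.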

The nature of experiment [2]: cAMP Responsive Elements (CRE) small molecule agonists, cell-based qHTS assay: qHTS cell viability counter screen (AID 2060914). Note: potency is the fitted concentration of half-maximal effect.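 Note: viability read after 3 h of compound exposure; nearly all actives have a fitted effect of over 50% in size.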 An outline of the steps:
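Cytotoxicity counter screen multiplexed with the CRE-bla reporter assay in HEK 293T cells: 3 h compound exposure at 37 °C, followed by CellTiter-Glo luminescence measured in the same wells.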

Records with an inconclusive call do not appear. A call without a number means that no potency is given here. The source made the active and inactive calls. Calls come from the whole dose curve; as a rule, active = well fitted cell-killing curve with a large enough effect in the repeat runs; inconclusive = weak or mixed curves, or effect the other way; inactive = flat fitted curve, though single readings scatter.

Here are results for 60 molecules from PubChem BioAssay (Tox21).

For `O=C(NC(=O)c1c(F)cccc1F)Nc1cc(Cl)c(OC(F)(F)C(F)F)c(Cl)c1`, the Potency entry in experiment [1] and in experiment [2] was “inactive” in each case.
`CCNc1nc(Cl)nc(NCC)n1`: the Potency entry in experiment [1] and in experiment [2] was “inactive” throughout.
With `N=C(N)[Se]`, the Potency result in experiment [1] and in experiment [2] was “inactive” each time.
With `Clc1cccc2ccccc12`, the Potency entry in experiment [1] and in experiment [2] was “inactive” in each case.
For `O=c1[nH]c2ccccc2o1`, the Potency result in experiment [1] and in experiment [2] was “inactive” in each case.
In the case of `O=C(NC(=O)c1c(F)cccc1F)Nc1cc(Cl)c(OC(F)(F)C(F)C(F)(F)F)cc1Cl` (stereo not given), the Potency entry in experiment [1] and in experiment [2] was “inactive” each time.
Regarding `CC(C)Oc1cc(-n2nc(C(C)(C)C)oc2=O)c(Cl)cc1Cl`, the Potency result in experiment [1] and in experiment [2] was “inactive” in each case.
Regarding `CCOP(=S)(OCC)SCS(=O)(=O)CC`, the Potency entry in experiment [1] and in experiment [2] was “inactive” in each case.
As for `c1ccc2cc3c(cc2c1)-c1cccc2cccc-3c12`, the Potency entry in experiment [1] and in experiment [2] was “inactive” each time.
As to `CC12CC1(C)C(=O)N(c1cc(Cl)cc(Cl)c1)C2=O` (stereo not given), the Potency result in experiment [1] and in experiment [2] was “inactive” in each case.
For `CC(Cl)Cl`, the Potency result in experiment [1] and in experiment [2] was “inactive” throughout.
Regarding `CCCCCCn1cc[n+](C)c1`, the Potency entry in experiment [1] and in experiment [2] was “inactive” throughout.
As for `CC(C)C(=O)OCC(C)(C)C(OC(=O)C(C)C)C(C)C` (stereo not given), the Potency result in experiment [1] and in experiment [2] was “inactive” each time.
`CCC/C=N/O`: the Potency entry in experiment [1] and in experiment [2] was “inactive” in each case.
For the molecule `Cc1cccc([N+](=O)[O-])c1`, the Potency entry in experiment [1] and in experiment [2] was “inactive” each time.
As to `CNC(=O)Oc1ccccc1C(C)C`, the Potency entry in experiment [1] and in experiment [2] was “inactive” each time.
Turning to `Clc1cnc(Oc2ccc(Oc3ncc(Cl)cc3Cl)cc2)c(Cl)c1`, the Potency result in experiment [1] and in experiment [2] was “inactive” throughout.
Regarding `COC(=O)c1ccccc1N`, the Potency entry in experiment [1] and in experiment [2] was “inactive” in each case.
For the molecule `O=[N+]([O-])CCO`, the Potency entry in experiment [1] and in experiment [2] was “inactive” in each case.
Turning to `CC(Cc1ccccc1)NCCCCl` (stereo not given), the Potency result in experiment [1] and in experiment [2] was “inactive” each time.
Turning to `NC1=NC(=O)C(c2ccccc2)O1` (stereo not given), the Potency result in experiment [1] and in experiment [2] was “inactive” in each case.
Consider `CC(C)(Cl)Cl`, for which the Potency result in experiment [1] and in experiment [2] was “inactive” in each case.
As to `c1ccc2c(c1)OCC(C1=NCCN1)O2` (stereo not given), the Potency entry in experiment [1] and in experiment [2] was “inactive” each time.
On to `ClCc1ccccc1CCl`, for which the Potency result in experiment [1] and in experiment [2] was “inactive” in each case.
Consider `C=CC(=O)OCCO`, for which the Potency result in experiment [1] and in experiment [2] was “inactive” each time.
Regarding `CSC1=N[C@@](C)(c2ccccc2)C(=O)N1Nc1ccccc1`, the Potency entry in experiment [1] and in experiment [2] was “inactive” in each case.
For the molecule `CC(Cc1ccc(OCC(=O)O)cc1)NCC(O)c1csc(C(F)(F)F)n1` (stereo not given), the Potency result in experiment [1] and in experiment [2] was “inactive” each time.
As for `O=NN(CCO)CCO`, the Potency entry in experiment [1] and in experiment [2] was “inactive” throughout.
Take `O=c1nc(O)n(Cl)c(=O)n1Cl`: the Potency result in experiment [1] and in experiment [2] was “inactive” throughout.
For the molecule `COc1ccccc1OC`, the Potency result in experiment [1] and in experiment [2] was “inactive” in each case.
As for `CC(=O)OC1(c2ccccc2)CCN(CCc2ccccc2)CC1`, the Potency entry in experiment [1] and in experiment [2] was “inactive” throughout.
As for `CCCCCCCCBr`, the Potency entry in experiment [1] and in experiment [2] was “inactive” in each case.
With `Nc1ccc(Cc2ccc(N)c(Cl)c2)cc1Cl`, the Potency entry in experiment [1] and in experiment [2] was “inactive” each time.
On to `NC(=O)CF`, for which the Potency result in experiment [1] and in experiment [2] was “inactive” throughout.
On to `BrCCCBr`, for which the Potency result in experiment [1] and in experiment [2] was “inactive” each time.
`CC1CCC(=O)O1` (stereo not given): the Potency result in experiment [1] and in experiment [2] was “inactive” each time.
Take `Cc1c(COC(=O)[C@@H]2[C@H](/C=C(\Cl)C(F)(F)F)C2(C)C)cccc1-c1ccccc1`: the Potency entry in experiment [1] and in experiment [2] was “inactive” in each case.
As for `COc1cc(OC)nc(NC(=O)NS(=O)(=O)c2ncccc2C(=O)N(C)C)n1`, the Potency result in experiment [1] and in experiment [2] was “inactive” in each case.
Turning to `CCNP(=S)(OC)O/C(C)=C/C(=O)OC(C)C` (stereo not given), the Potency result in experiment [1] and in experiment [2] was “inactive” each time.
Turning to `CNC(C)(C)Cc1ccccc1`, the Potency entry in experiment [1] and in experiment [2] was “inactive” in each case.
Turning to `O=NN1CCN(N=O)CC1`, the Potency entry in experiment [1] and in experiment [2] was “inactive” in each case.
As for `Clc1cccc(Cl)c1`, the Potency entry in experiment [1] and in experiment [2] was “inactive” throughout.
In the case of `COC1CC(=C(c2cccs2)c2cccs2)C[N+](C)(C)C1` (stereo not given), the Potency entry in experiment [1] and in experiment [2] was “inactive” throughout.
On to `CCC[N+]1(C)CCCCC1`, for which the Potency entry in experiment [1] and in experiment [2] was “inactive” throughout.
`CCCCCCI`: the Potency result in experiment [1] and in experiment [2] was “inactive” each time.
As for `Nc1ccc(Oc2ccc(N)cc2)cc1`, the Potency entry in experiment [1] and in experiment [2] was “inactive” in each case.
Regarding `CC(Br)C(=O)O` (stereo not given), the Potency result in experiment [1] and in experiment [2] was “inactive” each time.
Take `CC1(C)C(=O)NC(=O)NC1=O`: the Potency entry in experiment [1] and in experiment [2] was “inactive” in each case.
For the molecule `COC1=CC(=O)O[C@@H](CCc2ccccc2)C1`, the Potency entry in experiment [1] and in experiment [2] was “inactive” in each case.
Consider `O=C(N[C@H]1N=C(c2ccccc2F)c2cccc3c2N(CC3)C1=O)c1cc2ccccc2[nH]1`, for which the Potency entry in experiment [1] and in experiment [2] was “inactive” each time.
For the molecule `O=C(NC(=O)c1c(F)cccc1F)Nc1ccc(Cl)cc1`, the Potency entry in experiment [1] and in experiment [2] was “inactive” throughout.
As for `CN1C(=O)CN=C(c2ccccc2)c2cc([N+](=O)[O-])ccc21`, the Potency result in experiment [1] and in experiment [2] was “inactive” throughout.
In the case of `O=C(O)c1ccccc1O`, the Potency result in experiment [1] and in experiment [2] was “inactive” throughout.
Consider `Cc1ccc2cc3c(ccc4ccccc43)c3c2c1CC3`, for which the Potency result in experiment [1] and in experiment [2] was “inactive” throughout.
Turning to `Cn1cc[n+](C)c1` (tested in a mixture with another compound), the Potency entry in experiment [1] and in experiment [2] was “inactive” each time.
As to `CCCCCl`, the Potency entry in experiment [1] and in experiment [2] was “inactive” throughout.
In the case of `CC(=O)c1cc2c(cc1C)C(C)(C)C(C)CC2(C)C` (stereo not given), the Potency result in experiment [1] and in experiment [2] was “inactive” throughout.
Turning to `Nc1cccc2ccccc12`, the Potency result in experiment [1] and in experiment [2] was “inactive” each time.
For the molecule `COc1cc(OC)nc(NC(=O)NS(=O)(=O)c2ncccc2OCC(F)(F)F)n1`, the Potency result in experiment [1] and in experiment [2] was “inactive” in each case.
`Clc1ccc(C(c2ccc(Cl)cc2)C(Cl)Cl)cc1`: in experiment [1], the Potency entry is “inactive”. The Potency in experiment [2] is 62.1 µM (active).
